This is an account of results in PubChem BioAssay (NCATS).

Inconclusive results are not listed. The source made the active and inactive calls. Unless noted, calls follow the shape of the dose curve; as a rule, active = well fitted curve in the direction sought with a large enough effect; inconclusive = small, poorly fitted or top-dose-only effect, or another doubt; inactive = no such curve, though single readings can be large; an effect the other way counts as inactive or inconclusive.

Assay [1] in a line: Cellular Toxicity (caspase-3) NIH 3T3 (AID 666).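 Also: caspase signal read after 16 h compound exposure.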 Put shortly:
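Mouse NIH 3T3 fibroblasts (1000 cells/well) were treated with compound for 16 hr at 37°C in complete medium; caspase-3/7 activity was read by Caspase-Glo luminescence. Normalized to DMSO and 100 uM tamoxifen; AC50 from Hill fits.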

The nature of assay [2]: Cellular Toxicity (caspase-3) Renal Proximal Tubule (AID 667).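 Also: cells exposed to compound for 16 hours at 37 °C before detection.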 Put shortly:
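Caspase 3/7 activation measured by luminescent aminoluciferin release in primary rat proximal tubule cells after 16 hr compound exposure at 37 °C. AC50 from Hill-fitted concentration-response, scaled between DMSO and 10 uM staurosporine.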

A short description of assay [3]: Cell Viability - LYMP2-001 (AID 921). Also: series mostly up to about 92 µM; nearly all actives have a fitted effect of over 70% in size. Put shortly: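 Cellular ATP loss read by luciferase luminescence after 24 h compound exposure at 37 C in complete medium. LYMP2-001 lymphoblastoid cells, 2500/well; qHTS concentration-response data fitted with Hill equation for AC50.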
A short description of assay [4]: MultiTox-Fluor Cytotoxicity Assay - LYMP1-001 - Dead Cells (AID 946). The procedure, abridged:
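AC50 from Hill fit of concentration-response; data normalized to DMSO (basal) and 15 uM tetraoctylammonium bromide (100%). LYMP1-001 lymphoblastoid cells, 2500/well, 16 hr compound at 37 C; dead-cell protease fluorescence, Ex/Em 485/520.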

Assay [5] is described as follows: MultiTox-Fluor Cytotoxicity Assay - LYMP1-001 - Live Cells (AID 947).
A short description of assay [6]: Cell Viability - LYMP1-002 - Assay at 16 hr (AID 948). The procedure, abridged: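 ATP luminescence (CellTiter-Glo) was measured after 16 hr compound exposure at 37 C of 2500 lymphoblastoid LYMP1-002 cells per well. Concentration-response curves were fitted with the Hill equation to give AC50.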
The nature of assay [7]: MultiTox-Fluor Cytotoxicity Assay - LYMP1-002 - Live Cells (AID 955). Put shortly:
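Human lymphoblastoid LYMP1-002 cells, 2500/well in complete medium, rested 5 hr at 37 C, then exposed to compounds for 16 hr at 37 C. Live-cell protease cleavage of GF-AFC read by fluorescence (Ex/Em 405/510) after 60 min at room temperature; AC50 from Hill fits.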

Assay [8] in a line: MultiTox-Fluor Cytotoxicity Assay - LYMP1-003 - Live Cells (AID 962).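 Also: cytotoxic hits lower the live-cell protease signal.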 The procedure, abridged: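 LYMP1-003 human lymphoblastoid cells (2500/well) in complete medium were preincubated 5 hr at 37 C, then exposed to compounds for 16 hr at 37 C. Live-cell protease cleavage of GF-AFC read by fluorescence (Ex/Em 405/510); AC50 from Hill fits.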
Assay [9] is described as follows: Cell Viability - LYMP1-003 - Assay at 24 hr (AID 963). The procedure, abridged: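 Human lymphoblastoid LYMP1-003 cells (2500/well) were rested 5 hr at 37 C, then exposed to compounds in complete medium for 24 hr at 37 C. Cellular ATP was quantified by CellTiter-Glo luminescence, and AC50 values came from Hill fits of concentration-response data.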
A short description of assay [10]: Cell Viability - LYMP2-013 (AID 970). Also: series mostly up to about 92 µM; nearly all actives have a fitted effect of over 55% in size. The procedure, abridged: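 Human lymphoblastoid cells, 2500/well, were preincubated 5 hr at 37 C, then treated with compounds for 24 hr at 37 C in complete medium. Intracellular ATP was read by CellTiter-Glo luminescence; AC50 from Hill-equation fits of concentration-response data.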
Assay [11] can be described thus: Cell Viability - LYMP2-015 (AID 971). Also: nearly all actives have a fitted effect of over 55% in size. Put shortly: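 Human lymphoblastoid cells (2500/well) in complete medium were preincubated 5 hr at 37 C, then compound-treated 24 hr at 37 C. Intracellular ATP was read by CellTiter-Glo luminescence after 30 min at room temperature; AC50 came from Hill-equation concentration-response fits.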
The nature of assay [12]: Cell Viability - LYMP2-023 (AID 975).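 Also: cellular ATP measured by luciferase luminescence as viability proxy; series mostly up to about 92 µM; nearly all actives have a fitted effect of over 55% in size.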 The procedure, abridged:
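Human lymphoblastoid cells (2500/well) were preincubated 5 hr at 37 C, then exposed to compounds for 24 hr at 37 C in complete medium. Cellular ATP was read by CellTiter-Glo luminescence, and AC50 came from Hill-equation fits.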

The nature of assay [13]: Cell Viability - LYMP2-025 (AID 976). Also: series mostly up to about 92 µM. Put shortly: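 Human lymphoblastoid LYMP2-025 cells (2500/well) were pre-incubated 5 hr at 37 C, then treated with compounds for 24 hr at 37 C in complete medium. Viability was read as intracellular ATP by CellTiter-Glo luminescence; AC50 from Hill fits.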
The nature of assay [14]: Cell Viability - LYMP2-002 (AID 977). Also: series mostly up to about 92 µM. Put shortly:
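Luminescent ATP readout (CellTiter-Glo, 30 min room temperature) after 24 h compound exposure at 37 C of a human lymphoblastoid line, 2500 cells/well. AC50 values derived by standard Hill fitting of qHTS concentration-response data.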

A short description of assay [15]: Cell Viability - LYMP2-006 (AID 978). Also: series mostly up to about 92 µM; nearly all actives have a fitted effect of over 60% in size. The procedure, abridged:
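Potency values are Hill-fit AC50s for decreases in intracellular ATP (CellTiter-Glo luminescence). LYMP2-006 lymphoblastoid cells, 2500 per well, were exposed to compound in complete culture medium for 24 hr at 37 C.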

Assay [16] is described as follows: Cell Viability - LYMP2-010 (AID 981). Also: nearly all actives have a fitted effect of over 55% in size. Put shortly:
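Human lymphoblastoid LYMP2-010 cells (2500/well) were preincubated 5 hr at 37 C, then exposed to compounds for 24 hr at 37 C in complete medium. Intracellular ATP was measured by CellTiter-Glo luminescence after 30 min at room temperature; AC50 from Hill-fitted concentration-response.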

Assay [17] in a line: Cell Viability - LYMP2-012 (AID 982).
Assay [18] can be described thus: qHTS assay for small molecule agonists of the antioxidant response element (ARE) signaling pathway measured by Nrf2-dependant transcriptional activity (AID 720636; active = well fitted curve in the direction sought with a large enough effect in the repeat runs; an effect the other way counts as inactive or inconclusive; also: potency is read from the fitted curve at half-maximal effect). The procedure, abridged:
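In HepG2 cells engineered with an Nrf2-responsive luciferase gene, ARE induction was quantified as luminescence after 16 hr compound treatment at 37 C.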
(In general: In qHTS, concentration-response curves come from the screen itself.)

Assay [19] in a line: qHTS assay for small molecule antagonists of the retinoid-related orphan receptor gamma (ROR-gamma) signaling pathway - cell viability counter screen (AID 720652; active = well fitted curve in the direction sought with a large enough effect in the repeat runs; an effect the other way counts as inactive or inconclusive;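 also: CHO reporter cells with doxycycline-induced ROR-gamma expression; series mostly up to about 92 µM; compound exposure lasted 16 hr before ATP read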). Put shortly:
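Counter screen in CHO cells carrying TET-inducible ROR-gamma and an ROR response element-luciferase reporter; cells plated 5 hr, compound pinned, doxycycline added, then 16 hr at 37 C. Viability read as intracellular ATP by CellTiter-Glo luminescence.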

The nature of assay [20]: qHTS assay for small molecule activators of the human pregnane X receptor (PXR) signaling pathway (AID 720659; call rule not given here).

On to `CC(C)(c1ccc(OCC2CO2)cc1)c1ccc(OCC2CO2)cc1` (stereo not given), for which the call in assay [1], in assay [2], in assay [3], in assay [5], in [6] and in assay [7] was inactive. Moreover, the molecule was classed as inactive in [8], in [9], in [10], in [11], in assay [12] and in [13]. The result in assay [14], in [15], in assay [17], in assay [19] and in [20] was inactive. The Potency entry in assay [4] and in [16] was “inactive” in each case. Besides, the Potency in assay [18] is 66.8 µM (active).
